# In PubChem BioAssay:
# Several values for one entry are separate records, joined by “and”; a condition that tells them apart may be missing. Equal values may be shown once. Activity calls are given as the source filed them.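 The calls were made as follows, unless noted: active = normalized viability below 100% at a tested concentration; inactive = the rest.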
# Legend:
# [1] = viability loss with induced miR-34 in A549 – imaging, A549 dox-inducible miR-34, nuclei and caspase counts, primary screen (AID 1347080;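 active = compounds whose cell count with miR-34 switched on is under 0.7 times the count with it off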); settings: A549 miR-34 inducible, Hoechst nuclei count, 48 h
# [2] = MELAS cybrid and Rieske KO viability enhancers – cell-based, MELAS cybrids, Rieske KO mouse fibroblasts, CellTiter-Glo, primary screen (AID 1508586;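 active = mean z-score across replicates of 1.96 or higher in either the MELAS or the Rieske mutant cell line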;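 also: z relative to plate mean and SD of compound and empty wells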); settings: low glucose
# [3] = drug combination growth inhibition, ovarian cancer – cell-based, oncology-focused library, rucaparib conditional, profiling panel (AID 1508598); settings: patient-derived ovarian cancer cells, CellTiter-Glo viability, 144 h, stronger effect = lower value
# [4] = growth inhibition, single agent or in combination, cell-based, chromothripsis tumors, cisplatin or BGB combos (AID 1671449; in the data active = inhibition above about 80%;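 also: cells exposed for 96 hours; 0% = vehicle DMSO and 100% = killing by high DMSO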); settings: LFS_MB_P medulloblastoma cells
# [5] = growth inhibition, single agent and combos, cell-based, chromothripsis tumors, cisplatin or BGB combos (AID 1671450; in the data active = inhibition above about 80%;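 also: cells exposed to compound for four days; 0% = vehicle DMSO and 100% = cell killing by high DMSO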); settings: HDN33 neuroblastoma cells, stronger effect = higher value
# [6] = growth inhibition, single agents and combos, ICB984, cell-based, cisplatin or BGB combos, synergistic combos for chromothripsis tumors (AID 1671451; call rule not given here;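 also: cells exposed for 96 hours before readout; 0% = vehicle DMSO and 100% = killing by high DMSO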); settings: ICB984 medulloblastoma cells, drug combinations, stronger effect = higher value
# [7] = growth inhibition, single agents and combos, LFS_MB_1R, cell-based, cisplatin or BGB combos, synergistic combos for chromothripsis tumors (AID 1671452; in the data active = inhibition above about 80%;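 also: cells exposed for 96 hours before readout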); settings: LFS_MB_1R medulloblastoma cells, stronger effect = higher value
# [8] = growth inhibition, single agents and combos, HTB85, cell-based, BGB or cisplatin IC20 combos, synergistic combos for chromothripsis tumors (AID 1671453; in the data active = inhibition above about 80%;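 also: cells exposed for 96 hours before readout; 0% = vehicle DMSO and 100% = high DMSO killing control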); settings: HTB85 osteosarcoma cells, drug combinations, stronger effect = higher value
# [9] = growth inhibition, single agents and combos, CRL2098, cell-based, BGB or cisplatin IC20 combos, synergistic combos for chromothripsis tumors (AID 1671454; in the data active = inhibition above about 80%;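 also: cells exposed for 96 h before readout; 0% = vehicle DMSO and 100% = killing by high DMSO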); settings: CRL2098 osteosarcoma cells, drug combinations, stronger effect = higher value
# [10] = growth inhibition, single agents and combos, HD-MB03, cell-based, BGB or cisplatin IC20 combos, synergistic combos for chromothripsis tumors (AID 1671455; in the data active = inhibition above about 83%;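 also: 0% = vehicle DMSO and 100% = high DMSO as cytotoxic control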); settings: HD-MB03 medulloblastoma cells, stronger effect = higher value
# [11] = growth inhibition, single agents and combos, UWB1.289, cell-based, BGB or cisplatin combos, synergistic combos for chromothripsis tumors (AID 1671456; in the data active = inhibition above about 80%;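 also: cells exposed to compound for four days; 0% = vehicle DMSO and 100% = killing by high DMSO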); settings: UWB1.289 ovarian carcinoma cells, stronger effect = higher value
# [12] = growth inhibition, single agents and combos, LFS_MB_2R, cell-based, cisplatin combos, synergistic combos for chromothripsis tumors (AID 1671457; in the data active = inhibition above about 80%;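 also: cells exposed to compound for four days before readout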); settings: LFS_MB_2R medulloblastoma cells, stronger effect = higher value
# [13] = growth inhibition, MDA-MB-436, cell-based, BGB or cisplatin combos, synergistic combos for chromothripsis tumors (AID 1671458; call rule not given here;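 also: cells exposed for 96 hours; 0% = vehicle DMSO and 100% = killing by high DMSO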); settings: MDA-MB-436 breast carcinoma growth inhibition, drug combinations, stronger effect = higher value
# [14] = UWB1.289_BRCA1 ovarian cancer growth, cell-based, BGB or cisplatin combinations (AID 1671459; in the data active = inhibition above about 80%); settings: UWB1.289 BRCA1 ovarian carcinoma, drug combinations, stronger effect = higher value
# [15] = BT084 cell growth, single and combined drugs, ICGC_MB145, cisplatin and BGB IC40 combos (AID 1671461; in the data active = inhibition above about 80%;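 also: cells exposed to drugs for 96 hours; 0% = vehicle DMSO and 100% = high DMSO full killing control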); settings: BT084 medulloblastoma cells, drug combinations, stronger effect = higher value
# [16] = RCMB18 cell growth, single agent and combined, cisplatin and BGB IC40 combos (AID 1671462; in the data active = inhibition above about 80%;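 also: cells exposed to compound for four days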); settings: RCMB18 medulloblastoma cells, stronger effect = higher value
# [17] = CRL1545 cell growth, single agent and combined, cisplatin and BGB IC20 combos (AID 1671464; in the data active = inhibition above about 80%;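 also: cells exposed to compound for 96 hours before readout; 0% = vehicle DMSO and 100% = high DMSO killing control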); settings: CRL1545 osteosarcoma cells, stronger effect = higher value
# [18] = measured here: combination with BGB IC40, at 0.05 µM
# [19] = measured here: with BGB IC20 combination, at 0.5 µM
# [20] = measured here: with cisplatin IC20 combination, at 0.5 µM
# [21] = measured here: combination with cisplatin, at 0.5 µM
# [22] = measured here: combination with cisplatin, at 5 µM
structure (smiles),measurement,setting,value
O=C(NCC1(c2nc(-c3ccccc3)cs2)CCOCC1)c1cccc(-c2noc(C(F)(F)F)n2)c1,fold change,"[1]; stronger effect = lower value, cell number ratio, induced over uninduced",0.836 (inactive)
same,fold change,[1]; measured here: relative caspase fold change +Dox/-Dox,0.412
same,cell count,"[1]; measured here: total cells with miR-34 induction, stronger effect = lower value",6620
same,cell count,[1]; measured here: total cells without miR-34 induction,7920
same,z-score,"[2]; MELAS cybrid survival, CellTiter-Glo 48 h, stronger effect = higher value",0.0872 (inactive)
same,z-score,"[2]; Rieske KO mouse fibroblast survival, CellTiter-Glo 72 h",0.109
same,viability,"[3]; at 0.000305 µM, OCI-C5x cells, with rucaparib 10 µM, 100% = cells with rucaparib alone",124% (inactive)
same,viability,"[3]; at 0.000305 µM, OCI-C5x cells, without rucaparib",111% (inactive)
same,viability,"[3]; at 0.000305 µM, OCI-P5x cells, with rucaparib 20 µM, 100% = cells with rucaparib alone",98.3% (active)
same,viability,"[3]; at 0.000305 µM, OCI-P5x cells, without rucaparib",94.3% (active)
same,viability,"[3]; at 0.00122 µM, OCI-C5x cells, with rucaparib 10 µM, 100% = cells with rucaparib alone",128% (inactive)
same,viability,"[3]; at 0.00122 µM, OCI-C5x cells, without rucaparib",113% (inactive)
same,viability,"[3]; at 0.00122 µM, OCI-P5x cells, with rucaparib 20 µM, 100% = cells with rucaparib alone",104% (inactive)
same,viability,"[3]; at 0.00122 µM, OCI-P5x cells, without rucaparib",101% (inactive)
same,viability,"[3]; at 0.00488 µM, OCI-C5x cells, with rucaparib 10 µM, 100% = cells with rucaparib alone",127% (inactive)
same,viability,"[3]; at 0.00488 µM, OCI-C5x cells, without rucaparib",117% (inactive)
same,viability,"[3]; at 0.00488 µM, OCI-P5x cells, with rucaparib 20 µM, 100% = cells with rucaparib alone",95.9% (active)
same,viability,"[3]; at 0.00488 µM, OCI-P5x cells, without rucaparib",97.2% (active)
same,viability,"[3]; at 0.0195 µM, OCI-C5x cells, with rucaparib 10 µM, 100% = cells with rucaparib alone",120% (inactive)
same,viability,"[3]; at 0.0195 µM, OCI-C5x cells, without rucaparib",104% (inactive)
same,viability,"[3]; at 0.0195 µM, OCI-P5x cells, with rucaparib 20 µM, 100% = cells with rucaparib alone",95.5% (active)
same,viability,"[3]; at 0.0195 µM, OCI-P5x cells, without rucaparib",89.1% (active)
same,viability,"[3]; at 0.0781 µM, OCI-C5x cells, with rucaparib 10 µM, 100% = cells with rucaparib alone",109% (inactive)
same,viability,"[3]; at 0.0781 µM, OCI-C5x cells, without rucaparib",106% (inactive)
same,viability,"[3]; at 0.0781 µM, OCI-P5x cells, with rucaparib 20 µM, 100% = cells with rucaparib alone",94% (active)
same,viability,"[3]; at 0.0781 µM, OCI-P5x cells, without rucaparib",94.9% (active)
same,viability,"[3]; at 0.313 µM, OCI-C5x cells, with rucaparib 10 µM, 100% = cells with rucaparib alone",132% (inactive)
same,viability,"[3]; at 0.313 µM, OCI-C5x cells, without rucaparib",102% (inactive)
same,viability,"[3]; at 0.313 µM, OCI-P5x cells, with rucaparib 20 µM, 100% = cells with rucaparib alone",95.8% (active)
same,viability,"[3]; at 0.313 µM, OCI-P5x cells, without rucaparib",90.7% (active)
same,viability,"[3]; at 1.25 µM, OCI-C5x cells, with rucaparib 10 µM, 100% = cells with rucaparib alone",135% (inactive)
same,viability,"[3]; at 1.25 µM, OCI-C5x cells, without rucaparib",117% (inactive)
same,viability,"[3]; at 1.25 µM, OCI-P5x cells, with rucaparib 20 µM, 100% = cells with rucaparib alone",88.1% (active)
same,viability,"[3]; at 1.25 µM, OCI-P5x cells, without rucaparib",89.8% (active)
same,viability,"[3]; at 5 µM, OCI-C5x cells, with rucaparib 10 µM, 100% = cells with rucaparib alone",158% (inactive)
same,viability,"[3]; at 5 µM, OCI-C5x cells, without rucaparib",127% (inactive)
same,viability,"[3]; at 5 µM, OCI-P5x cells, with rucaparib 20 µM, 100% = cells with rucaparib alone",78.7% (active)
same,viability,"[3]; at 5 µM, OCI-P5x cells, without rucaparib",84.2% (active)
same,inhibition,"[4]; at 0.5 µM, stronger effect = higher value",16.1% (inactive) and -6.25% (inactive)
same,inhibition,"[4]; measured here: combination with BGB IC20, at 0.005 µM",1.8% and 4.15%
same,inhibition,"[4]; measured here: combination with BGB IC40, at 0.005 µM",2.63% and 14.3%
same,inhibition,[4]; [18],-10.8% and -1.22%
same,inhibition,"[4]; measured here: combination with cisplatin, at 0.5 µM, stronger effect = higher value",3.22% and -32.3%
same,inhibition,"[4]; measured here: combination with cisplatin, at 5 µM, stronger effect = higher value",-16.9% and -3.34%
same,inhibition,"[5]; BGB combo, at 5 µM",-23% and 15.5%
same,inhibition,[5]; at 0.5 µM,-32.5% (inactive) and 16.4% (inactive)
same,inhibition,"[5]; cisplatin combo, at 5 µM",-16.3% and 0.452%
same,inhibition,[5]; [19],-30.2% and 18.4%
same,inhibition,[5]; [20],-45.4% and 11.4%
same,inhibition,"[5]; single agent, at 5 µM",-5.15% and 25.1%
same,inhibition,"[6]; BGB IC20 combo, at 0.005 µM",-22.9% and 2.76%
same,inhibition,"[6]; BGB IC40 combo, at 0.005 µM",9.28% and 13%
same,inhibition,"[6]; BGB IC40 combo, at 0.05 µM",-3.89% and 21%
same,inhibition,[6]; at 0.5 µM,-16.1% (inactive) and 2.22% (inactive)
same,inhibition,"[6]; cisplatin combo, at 0.05 µM",-6.8% and 18.1%
same,inhibition,"[6]; cisplatin combo, at 0.5 µM",-20% and 9.29%
same,inhibition,"[6]; cisplatin combo, at 5 µM",-12.6% and -9.9%
same,inhibition,"[6]; measured here: 5 uM single agent, at 5 µM",-22.5% and 19.3%
same,inhibition,[7]; at 0.5 µM,-33% (inactive) and -1.8% (inactive)
same,inhibition,[7]; [18],-32.4% and 10.2%
same,inhibition,[7]; [21],-76.1% and -10.4%
same,inhibition,[7]; [22],-10.4% and -0.263%
same,inhibition,[8]; at 0.5 µM,-28.5% (inactive) and 1.8% (inactive)
same,inhibition,"[8]; measured here: with BGB IC20, at 0.5 µM",-38.8% and -0.919%
same,inhibition,"[8]; measured here: with BGB IC20, at 5 µM",-58.5% and 4.11%
same,inhibition,"[8]; measured here: with cisplatin IC20, at 0.5 µM",-26.7% and 6.6%
same,inhibition,"[8]; measured here: with cisplatin IC20, at 5 µM",-31.5% and 8.1%
same,inhibition,"[8]; single agent, at 5 µM",-23.9% and 9.32%
same,inhibition,[9]; at 0.5 µM,-56.1% (inactive) and -1.16% (inactive)
same,inhibition,"[9]; measured here: combination with BGB at IC20, at 0.5 µM",-61.3% and -10.8%
same,inhibition,"[9]; measured here: combination with cisplatin at IC20, at 0.5 µM",-66.8% and 10.9%
same,inhibition,[10]; at 0.5 µM,-15.6% (inactive) and 10.1% (inactive)
same,inhibition,"[10]; measured here: combo with BGB at IC20, at 0.5 µM",-9.59% and 1.06%
same,inhibition,"[10]; measured here: combo with cisplatin at IC20, at 0.5 µM",-27.9% and 14.3%
same,inhibition,[11]; at 0.5 µM,-12.3% (inactive) and 13.4% (inactive)
same,inhibition,"[11]; measured here: inhibition with BGB combination, at 0.05 µM",-8.63% and 3.2%
same,inhibition,"[11]; measured here: inhibition with cisplatin combination, at 0.05 µM",0.295% and 28.5%
same,inhibition,[12]; at 0.5 µM,0.9% (inactive) and 4.52% (inactive)
same,inhibition,[12]; [21],0.458% and 8.71%
same,inhibition,[12]; [22],-55.5% and 22.9%
same,inhibition,[13]; at 0.5 µM,-6.26% (inactive) and 2.54% (inactive)
same,inhibition,"[13]; measured here: BGB combination, at 0.5 µM",-4.1% and 0.779%
same,inhibition,"[13]; measured here: BGB combination, at 5 µM",-10.4% and -5.25%
same,inhibition,"[13]; measured here: cisplatin combination, at 0.5 µM",-10.7% and 8.48%
same,inhibition,"[13]; measured here: cisplatin combination, at 5 µM",-13.8% and 11%
same,inhibition,"[14]; BGB combination, concentration series, at 5 µM",-15.2% and 14.2%
same,inhibition,[14]; at 0.5 µM,-10.2% (inactive) and 7.86% (inactive)
same,inhibition,"[14]; cisplatin combination, concentration series, at 5 µM",8.95% and 1.52%
same,inhibition,[15]; at 0.5 µM,-4.68% (inactive) and 10.6% (inactive)
same,inhibition,"[15]; cisplatin combination, at 0.5 µM",-2.52% and 12.6%
same,inhibition,"[15]; cisplatin combination, at 5 µM",12.8% and 27.4%
same,inhibition,"[15]; measured here: BGB IC40 combination 0.05 uM, at 0.05 µM",16% and -10.3%
same,inhibition,"[15]; single agent, at 5 µM",15.3% and 24.7%
same,inhibition,[16]; at 0.5 µM,-34.6% (inactive) and 5.45% (inactive)
same,inhibition,"[16]; cisplatin combo, at 5 µM",-80.8% and -19.2%
same,inhibition,"[16]; measured here: BGB IC40 combination, at 0.05 µM",-21% and 1.81%
same,inhibition,[16]; [21],-74.6% and 3.89%
same,inhibition,"[16]; single agent, at 5 µM",14.7% and 26.4%
same,inhibition,[17]; at 0.5 µM,-45.6% (inactive) and -15.7% (inactive)
same,inhibition,[17]; [19],-23% and -21.2%
same,inhibition,[17]; [20],-60.5% and -14.7%
same,inhibition,"[17]; single agent, at 0.05 µM",-48% and 14.2%
same,inhibition,"[17]; single agent, at 5 µM",36.5% and 43.7%
